Source: the supplement of paper PMC3334620
The full ranking holds about 33,000 sequences; the median of “E-score (-0.5 to 0.5)” is about -0.01, and the highest 2% start at about 0.26. Many of the other results were omitted from the sample, so the highest values are more common in it than they were.

Target: Ste12 (UniProt P13574)
Experiment: PBM E-score (8-mer binding enrichment) (E-score (-0.5 to 0.5)); higher = stronger / more preferred TF binding
Conditions: protein concentration: 200 nM; construct: GST-DNA-binding domain
Procedure: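 Universal 'all 10-mer' protein binding microarrays (Agilent AMADID 015681) probed with GST-tagged S. cerevisiae TFs (full-length or DBD) made by in vitro transcription/translation (PURExpress), about 100-200 nM. Bound TF was detected with fluorescent anti-GST. Each ungapped 8-mer (which stands for itself and its reverse complement) is scored by the PBM enrichment score (E-score), a modified Wilcoxon-Mann-Whitney statistic from -0.5 to +0.5, computed with the Universal PBM Analysis Suite. Scale: above 0.35 generally sequence-specific binding.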

Chain of UniProt P13574 (P13574 whole entry): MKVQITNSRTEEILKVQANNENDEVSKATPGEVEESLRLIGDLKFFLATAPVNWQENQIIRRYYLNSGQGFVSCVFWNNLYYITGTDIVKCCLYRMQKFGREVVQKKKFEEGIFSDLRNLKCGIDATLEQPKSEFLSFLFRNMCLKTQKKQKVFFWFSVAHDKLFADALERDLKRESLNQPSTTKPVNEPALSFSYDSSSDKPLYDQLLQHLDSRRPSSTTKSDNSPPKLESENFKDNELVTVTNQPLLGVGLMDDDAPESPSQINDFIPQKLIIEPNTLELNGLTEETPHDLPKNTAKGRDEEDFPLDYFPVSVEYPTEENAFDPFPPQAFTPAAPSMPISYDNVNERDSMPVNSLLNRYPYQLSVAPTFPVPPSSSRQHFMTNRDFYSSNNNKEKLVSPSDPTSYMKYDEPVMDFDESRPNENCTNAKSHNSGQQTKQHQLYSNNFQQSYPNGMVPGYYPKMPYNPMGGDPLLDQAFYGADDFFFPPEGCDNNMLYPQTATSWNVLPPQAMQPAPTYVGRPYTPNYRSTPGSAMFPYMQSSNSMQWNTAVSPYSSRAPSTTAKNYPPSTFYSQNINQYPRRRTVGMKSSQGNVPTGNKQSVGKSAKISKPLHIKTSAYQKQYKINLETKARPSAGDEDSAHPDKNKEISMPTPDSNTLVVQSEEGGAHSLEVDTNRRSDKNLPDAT

Sequence | PBM E-score
CGATTAAA | 0.073
GCTGCGCA | -0.229
CTGTTTCA | 0.484
ACGGGTAC | -0.139
GGCGGGAA | 0.00719
TGATCAAA | 0.156
ATTAAACC | 0.156
AACAAACC | 0.116
GAGGGCCA | 0.0172
ATCATAAA | 0.0612
TATTTTAA | 0.301
CCCCAAGC | 0.176
ACCCGCGG | 0.176
CGTGAAAA | 0.22
CTCAATCC | 0.0296
CATGATAC | 0.242
AGCGATCG | 0.00873
GCTGGCCA | -0.00597
GGAAAAGA | 0.05
AGCGCTAG | -0.0146
ACCATAAA | 0.278
CCAGCTCA | -0.194
AATTTTGA | 0.145
ATGTCTCG | -0.114

Sequence | PBM E-score
AAACGTTA | 0.0762
CAGTAGGG | -0.176
CACGTGGG | -0.129
AACGCCCT | -0.0731
GGCCGACC | -0.123
CTCGTTTC | 0.242
CGTTACAC | 0.122
AGTGCGCC | -0.156
ACGTTTCG | 0.297
TCCTGGCA | -0.0322
ACAGAAGC | -0.0242
AACATAAG | 0.289
GCGTCCAA | -0.13
CCTTTTTA | 0.051
CAAAAGTG | 0.00054
ACTAGTTA | 0.027
CTTTGTTC | 0.227
TGTATCAA | 0.392
CGATGAAG | 0.0893
ACCGCTCA | -0.0178
CTGTAGTA | 0.186
CCAATCCC | 0.104
CTGTTGGA | 0.0959
CAAAACGG | 0.302

Sequence | PBM E-score
TTAAAGAA | 0.251
TAATGAGA | 0.168
ATTAATAC | 0.263
GATTCGAC | 0.12
AGTAGACG | -0.0195
ACCGCGCC | -0.034
GGTTTTAA | 0.298
AGGAGGGA | -0.0567
AAAAATAC | 0.25
TTGGAAAA | 0.177
GGCAAAAC | 0.133
AAAACACA | 0.198
AAAATAAA | 0.286
TTAAAAAA | 0.294
CACCCTGA | -0.00848
AAAAAGAA | 0.289
TGTTGTAA | 0.28
TCGTTTAA | 0.155
CTTACAAC | 0.0334
TCTCAAAA | 0.275
AATAGCAA | 0.00204
AACGACCC | -0.126
CGCCCCCA | -0.079
AAAGTGGG | 0.182

Sequence | PBM E-score
GGCTTTAA | 0.0191
AAAACCTT | 0.142
ATCAAACA | 0.27
AAGTACGT | -0.0519
TACAAACA | 0.21
TACTGGAA | 0.182
AAATTCTA | 0.0535
GCGACCCC | 0.0725
CACTATTC | 0.0168
GTTCAAAA | 0.107
GACTCCCC | -0.26
CAAACGTA | -0.052
CGTGGGGA | 0.0623
ACAATATA | 0.271
ATTGCCCC | 0.0929
GCGGTCAA | -0.0277
AATGGCCT | -0.00519
ACTAAAAT | 0.27
CGTGTAAG | -0.0021
TGACATAA | 0.268
TAAACTTA | 0.168
CGCAAACA | 0.053
